From PubChem BioAssay (NCI)
Compounds without any hit were thinned out: in the full panel of roughly 83,000, 20% have a hit.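 Assay: single dose, 48 h. Readout: percent growth (0 = no net growth; negative = cell death). Active: <10.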 A number with no mark means an inactive call. Activity calls are given as the source filed them.

Tests used:
Experiment in all cases: NCI-60 one-dose screen, 48 h (100 = growth as untreated, 0 = no growth, -100 = all killed)
Conditions in all cases: 10 µM unless noted
HCT-15 colon = test system: HCT-15 colon
HT29 colon = test system: HT29 colon
SNB-75 CNS = test system: SNB-75 CNS
SNB-19 CNS = test system: SNB-19 CNS
U251 CNS = test system: U251 CNS
PC-3 prostate = test system: PC-3 prostate
SK-MEL-5 melanoma = test system: SK-MEL-5 melanoma
UACC-62 melanoma = test system: UACC-62 melanoma
LOX IMVI melanoma = test system: LOX IMVI melanoma
SK-MEL-28 melanoma = test system: SK-MEL-28 melanoma

Compound	growth (HCT-15 colon)	growth (HT29 colon)	growth (SNB-75 CNS)	growth (SNB-19 CNS)	growth (U251 CNS)	growth (PC-3 prostate)	growth (SK-MEL-5 melanoma)	growth (UACC-62 melanoma)	growth (LOX IMVI melanoma)	growth (SK-MEL-28 melanoma)
Clc1nc(Cl)c2ncn(CCOCCn3cnc4c(Cl)nc(Cl)nc43)c2n1	-78.7% (active)	-60.5% (active)	-92.3% (active)	-89.3% (active)	-72.3% (active)	-93.4% (active)	-91.5% (active)	-95.9% (active)	-83.2% (active)	-95.7% (active)
CC(=O)N1c2ccccc2NC2=C(C(=O)N(C)C2(C)C)C1C (stereo not given)	93.8%	25.2%	-3.29% (active)	39.9%	18.1%	36.4%	27.5%	32.3%	37.5%	56%
COc1cc(C2CC(c3cccc(Nc4ccncc4)c3)=NN2C(C)=O)cc(OC)c1OC (stereo not given)	98%	78.5%	67.4%	93%	91.5%	84.2%	89.9%	93.9%	85.3%	96.6%
Clc1nc(Cl)c2ncn(CC3(Cn4cnc5c(Cl)nc(Cl)nc54)COC3)c2n1	-89.9% (active)	-70.1% (active)	-96.6% (active)	-99.1% (active)	-95.9% (active)	-98.4% (active)	-96.2% (active)	-92.4% (active)	-89.2% (active)	-97.9% (active)
COc1cc(COC(=O)CCCCC[P+](c2ccccc2)(c2ccccc2)c2ccccc2)c(OC)c2c1OCO2	99.3%	32.3%	59.9%	55.5%	56.8%	44.9%	3.32% (active)	46.9%	35.6%	51.4%
CC(C)[N+](C)(CCOC(COc1ccccc1)COc1ccccc1)C(C)C	100%	73.4%	70.9%	86.2%	83.8%	73.2%	86.8%	78.6%	95.5%	96.6%
O=S(=O)(NCCCNc1nccc(-c2c(-c3cccc(O)c3)nc3occn23)n1)c1ccc(F)cc1	90.2%	36.3%	104%	113%	95.3%	81.4%	35.7%	-1.99% (active)	44.4%	33.7%
Clc1ccc(N2N=C(c3cccc(Nc4ccncc4)c3)CC2c2ccccc2)cc1 (stereo not given)	103%	80.7%	65%	95.6%	90.4%	84.9%	94%	96.9%	86.8%	90.4%
O=S(=O)(NCCNc1nccc(-c2c(-c3cccc(F)c3)nc3occn23)n1)c1cccc2ccccc12	41.5%	34.2%	61.4%	67.1%	59.7%	30.6%	30%	45.1%	59.7%	73%
CC(=O)OCC(=O)C1(O)C(C)CC2C3C=C(C)C4=Cc5c(cnn5-c5ccccc5)CC4(C)C3C(O)CC21C (stereo not given)	-36.2% (active)	-54.9% (active)	-8.24% (active)	10.3%	14.3%	9.92% (active)	-14.2% (active)	-26.6% (active)	6.79% (active)	35.3%
Nc1c(Cl)cc([N+](=O)[O-])cc1Br	103%	103%	108%	116%	101%	96.1%	98.9%	102%	104%	110%
Nc1cc(N)c2cccnc2c1O	83.7%	87.4%	104%	64.2%	68.3%	80.7%	62.9%	43%	42.3%	73.6%
COc1cc(NCC(O)CN(CC(C)C)CC(C)C)c2nc(C)ccc2c1 (stereo not given)	84.8%	80.2%	97.9%	96%	91.3%	75.3%	93.5%	88.9%	90.1%	100%
C[C@@H]1CN(Cc2ccc(/C=C/c3n[nH]c4ccc5nc(-c6cn[nH]c6C(F)(F)F)c6c(c5c34)CCCC6)cc2)C[C@H](C)O1	7.35% (active)	7.17% (active)	-4.9% (active)	57.1%	46.1%	22.7%	40.3%	44.3%	8.23% (active)	40.6%
COc1cc(OC)c(/C=C/C(=O)c2ccc(Nc3ncnc4ccccc34)cc2)c(OC)c1	9.75% (active)	-62.4% (active)	-38.9% (active)	12.9%	-9.02% (active)	12%	-42.4% (active)	-50% (active)	3.48% (active)	-26.4% (active)
Cc1ccc(C(c2c(O)c3cc(Br)ccc3[nH]c2=O)c2c(O)c3cc(Br)ccc3[nH]c2=O)cc1	79.1%	97.5%	83.7%	93%	83.7%	75.5%	73.3%	63.2%	84.1%	89.6%
COc1cccc(CNCCN2C(=O)c3ccc4c5c(ccc(c35)C2=O)C(=O)N(CCNCc2cccc(OC)c2)C4=O)c1	9.24% (active)	2.39% (active)	120%	84.2%	76.9%	78.9%	58.8%	96.8%	59.4%	120%
O=S(=O)(NCCCNc1nccc(-c2c(-c3ccc(F)c(O)c3)nc3sccn23)n1)c1ccc(F)cc1	6.51% (active)	9.5% (active)	51.3%	19.7%	2.83% (active)	8.22% (active)	-45.1% (active)	-42.2% (active)	2.15% (active)	9.19% (active)
O=C(N/N=C/c1cccc(O)c1)c1ccccc1Nc1cccc(C(F)(F)F)c1	72.2%	106%	79.7%	88.1%	82.4%	81.9%	82.5%	80.7%	66.7%	96.6%
CC(c1ccccc1)n1ccnc1CO (stereo not given)	107%	119%	92.4%	98.5%	98.9%	94.7%	93.4%	104%	96.3%	94.5%

Compound	growth (HCT-15 colon)	growth (HT29 colon)	growth (SNB-75 CNS)	growth (SNB-19 CNS)	growth (U251 CNS)	growth (PC-3 prostate)	growth (SK-MEL-5 melanoma)	growth (UACC-62 melanoma)	growth (LOX IMVI melanoma)	growth (SK-MEL-28 melanoma)
Cc1c2c(cc[n+]1Cc1ccccc1)c1ccc(OCC3CCCCC3)cc1n2CC1CCCCC1	-81.7% (active)	-79% (active)	-87.3% (active)	-90.7% (active)	-92.5% (active)	-75.8% (active)	-100% (active)	-94% (active)	-95.6% (active)	-95.8% (active)
COc1cc(Nc2cc(O)c3c(=O)cc(-c4ccccc4)oc3c2)cc(OC)c1	25%	3.58% (active)	-9.05% (active)	43.1%	22.8%	27.8%	28.6%	42.5%	41.7%	68.5%
COc1cc2c(cc1[N+](=O)[O-])-c1ccc([N+](=O)[O-])cc1/C2=N\O	87.4%	75.3%	75.5%	79.4%	76.8%	73.2%	75.4%	75.9%	67.8%	99.7%
O=C(N/N=C/c1ccncc1)c1ccccc1Nc1cccc(C(F)(F)F)c1	74.2%	99.3%	75.8%	72.2%	86.9%	75.8%	76%	81%	70.5%	94.9%
CC[N+](CC)(CCCC(C)[N+]1(Cc2ccccc2)C(C)=CC=C1C)Cc1ccccc1 (stereo not given)	98.5%	44.1%	87.6%	92.6%	106%	73.3%	68.7%	73%	90.7%	78.8%
COc1ccc2c(c1)OC1=C(C(=O)OC1)C2c1cc(OC)c(OC)c(OC)c1 (stereo not given)	19%	6.93% (active)	41.1%	33.8%	21.6%	28.1%	16.1%	42.3%	50.8%	53.5%
CCN1C(=O)/C(=c2\sc3n(c2=O)NC2C(N=3)N(CC)C(=O)N2CC)c2ccccc21 (stereo not given)	33.7%	12.9%	7.11% (active)	50.8%	33.4%	29.6%	30.9%	43.9%	55.4%	55.5%
CCOC(=O)c1ccc(Nc2ccnc(SCC(=O)c3ccc(C#N)cc3)n2)cc1	75.8%	76.2%	102%	89.9%	84.8%	39.6%	37.5%	39.3%	80.3%	80.8%
COc1ccc(-c2nc(N/N=C/c3cccc(O)c3)nc(N3CCOCC3)c2C#N)cc1	46.9%	72.6%	23.6%	85.9%	58.9%	56.5%	80.1%	90.1%	79.6%	33.9%
COc1ccc2c(c1)OC13Oc4cc(OC)ccc4C=C1CCCC3=C2	12.8%	8.16% (active)	74.6%	54.7%	35%	23.6%	40.3%	14.8%	-32.1% (active)	63%
C/C(=C(/c1ccccc1)c1ccc(OCC(O)CNCCN2CCOCC2)cc1)c1ccccc1 (stereo not given)	4.47% (active)	3.2% (active)	65.8%	91.2%	32.6%	65.4%	29%	62.8%	18.7%	-86.2% (active)
S=c1[nH]cccc1-c1nnc2n1Nc1nc3ccccc3cc1CS2	108%	106%	82.8%	94.8%	103%	107%	97.4%	91.2%	98.6%	111%
COC(=O)C1=C(C(=O)ONCCN(C)C)C2C=CC1(C(Cc1ccccc1)Nc1ccc(F)cc1)O2 (stereo not given)	48.1%	75.1%	106%	105%	100%	105%	105%	90.9%	96.3%	96.1%
CCC(=O)c1ccc(O)c(OC)c1	111%	103%	100%	95.9%	93.9%	92.4%	98.6%	95.5%	102%	97.8%
CCc1c(Nc2ccc(C)cc2)[nH]c(N)nc1=S	99.7%	103%	93.5%	98.3%	97%	107%	101%	93.8%	105%	104%
c1ccc(N2N=C(c3cccc(Nc4ccncc4)c3)CC2c2ccc3c(c2)OCO3)cc1 (stereo not given)	-26% (active)	6.66% (active)	5.74% (active)	42.4%	4.31% (active)	14.3%	-14.3% (active)	62.1%	-22.1% (active)	-52.7% (active)
CC1(C)CN(c2cnc(C(=O)Nc3cc(F)cc4cccnc34)cn2)CCN1	59.3%	47.1%	72.9%	93.1%	89.5%	44.8%	89.3%	106%	69.7%	80.2%
COc1ccc(-c2nc(SCC(C)C)nc(N/N=C(/C)c3ccc(OC)c(OC)c3)c2C#N)cc1	79.8%	90.4%	80.2%	78.2%	89.6%	52.5%	74.6%	81.2%	84.3%	84.5%
CCN1C(=O)N(CC)C2NC(SC)=NC21 (stereo not given)	103%	108%	86%	97.8%	101%	99.5%	104%	96.2%	93.1%	97.8%
CCCCCCOc1ccc(/C=N/Nc2cc(C)nc3ccc(Br)cc23)cc1	-83.5% (active)	-65.5% (active)	-94.5% (active)	-73.7% (active)	-64.8% (active)	-73% (active)	47.3%	25.8%	-94.1% (active)	-81.9% (active)
